# PubChem BioAssay (Tox21)
# Results filed as inconclusive are left out. A call without a number means that no potency is given here. A number with no mark means an inactive call. Calls of active or inactive are those of the source. Unless noted, calls come from the whole dose curve; as a rule, active = well fitted curve in the direction sought with a large enough effect in the repeat runs; inconclusive = weak or mixed curves; inactive = no such curve, though single readings can be large; an effect the other way counts as inactive or inconclusive.
# Legend:
# [1] = qHTS assay to identify small molecule antagonists of the estrogen related receptor (ERR) signaling pathway (AID 1224819; note: nearly all actives have a fitted effect of over 50% in size)
# Procedure, shortened: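 ERR reporter cell line (NTP) plated at 2,000 cells/well, settled 6 h at 37C/5% CO2, then exposed to LOPAC compounds for 18 h at 37C. One-Glo luciferase luminescence read after 30 min at room temperature.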
# [2] = qHTS assay to identify small molecule agonists of the estrogen related receptor (ERR) signaling pathway (AID 1224820)
# Procedure, shortened: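 Quantitative HTS of the LOPAC library used NTP ERR reporter cells treated 18 h at 37 C. Signal is luminescence after One-Glo addition and a 30 min room-temperature incubation.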
# [3] = test system: estrogen-related receptor alpha (ERRalpha) with PGC-1alpha coactivator, human; experiment: qHTS assay to identify small molecule antagonists of the estrogen related receptor signaling pathway with the pleiotropic PPARgamma coactivator (PGC) (AID 1224821; calls by dose curve; note: nearly all actives have a fitted effect of over 50% in size)
# Procedure, shortened: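 Quantitative HTS for antagonism: PGC/ERR cells received compounds after 6 h attachment and were incubated 18 h at 37 C, with luminescence (One-Glo) as the endpoint.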
# [4] = qHTS assay to identify small molecule agonists of the estrogen related receptor signaling pathway with the pleiotropic PPARgamma coactivator (PGC) (AID 1224823)
# Procedure, shortened: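 Cell-based luciferase assay in the NTP-supplied PGC/ERR line, 2,000 cells/well; 18 h compound exposure at 37 C, luminescence after One-Glo.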
# [5] = qHTS assay to identify small molecule antagonists of the estrogen related receptor signaling pathway with the pleiotropic PPARgamma coactivator (PGC) cell viability counter screen (AID 1224822;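 note: viability read after 17.5 h compound exposure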)
# Procedure, shortened: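 PGC/ERR cells rested 6 h, then compound-treated 17.5 h at 37 C. CellTiter-Fluor added for 30 min at 37 C, viability measured by fluorescence intensity.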
# Potency is the fitted concentration of half-maximal effect.
Structure (SMILES),Potency [1],Potency [2],Potency [3],Potency [4],Potency [5]
O=C(O)c1cc([N+](=O)[O-])ccc1NCCCc1ccccc1,inactive,inactive,inactive,inactive,
CC1CN(S(=O)(=O)c2cccc3cnccc23)CCN1 (stereo not given),inactive,inactive,,inactive,inactive
O=C(c1ccc(Cl)cc1)N1CCN(c2ccc([N+](=O)[O-])c3ncccc23)CC1,7.5 µM (active),inactive,,inactive,
CN(C)c1cc2c(Nc3ccc4c(cnn4Cc4ccccc4)c3)ncnc2cn1,13.3 µM (active),inactive,,inactive,
CO/N=C(\C(=O)N[C@@H]1C(=O)N2C(C(=O)O)=C(CSc3nc(=O)c(O)nn3C)CSC12)c1csc(N)n1 (stereo not given in full),inactive,,inactive,inactive,inactive
Cc1ccc(S(=O)(=O)N[C@@H](Cc2ccccc2)C(=O)CCl)cc1,inactive,inactive,,inactive,26.6 µM (active)
CCCCC[C@H](CC(=O)NO)C(=O)N[C@H](C(=O)N1CCC[C@H]1CO)C(C)C,5.11 µM (active),inactive,,inactive,inactive
Nc1ncnc2c1nc(Br)n2C1OC2COP(=O)(O)O[C@@H]2C1O (stereo not given in full),inactive,inactive,,inactive,
CC(C)(C)c1cc(/C=C(\C#N)C(N)=S)cc(C(C)(C)C)c1O,2.46 µM (active),inactive,2.11 µM (active),inactive,
NC(N)=NC(=O)c1nc(Cl)c(N2CCCCCC2)nc1N,11.9 µM (active),inactive,inactive,inactive,
CC(C)(NS(=O)(=O)c1ccc(Oc2ccc(F)cc2)cc1)C(=O)NO,2.46 µM (active),inactive,,inactive,inactive
NC[C@@H]1O[C@H](C23CC4CC(CC(C4)C2)C3)Cc2c1ccc(O)c2O,22.8 µM (active),inactive,inactive,inactive,
CCCC(=O)NCCc1c2n(c3ccc(OC)cc13)CCCc1ccccc1-2,20.3 µM (active),inactive,,inactive,
CCOC(=O)C1=C(C)NC(C)=C(C(=O)OCC)C1c1c(F)c(F)c(F)c(F)c1F,19.6 µM (active),inactive,25.6 µM (active),inactive,
CN(C)c1ccc(/C=C2\C(=O)Nc3ccccc32)cc1,inactive,3.35 µM (active),inactive,3.1 µM (active),
Cc1nc(N=Nc2cc(S(=O)(=O)O)c3cc([N+](=O)[O-])cc(S(=O)(=O)O)c3c2)c(COP(=O)(O)O)c(C=O)c1O,inactive,inactive,inactive,inactive,
